# From the antibiotic and cytotoxicity screens of Wong et al. (2023)
# Out of some 39,000 compounds screened, about 1,500 (3.8%) were called active. Shown is part of a subset that was picked to be rich in actives.
# Test system: HSkMC (human skeletal muscle cells)
# Experiment: cytotoxicity call (relative viability < 0.9)
# Details: 10 µM
row,SMILES,cytotoxicity call
1,Cc1n[nH]c(NCc2ccco2)nc1=O,inactive
2,C[C@H](CO)N1C[C@H](C)[C@H](CN(C)Cc2ccc(Oc3ccccc3)cc2)Oc2cc(-c3ccncc3)ccc2S1(=O)=O,inactive
3,C[C@@H]1CN([C@H](C)CO)C(=O)c2cccc(NS(=O)(=O)c3ccc(F)cc3)c2O[C@H]1CN(C)C(=O)Nc1ccc(C(F)(F)F)cc1,inactive
4,Cc1ccc(-c2c[nH]c(=S)[nH]2)cc1,inactive
5,O=c1/c(=C/c2cccc(Cl)c2)c2cccc3cccc1c32,inactive
6,COc1ccc(NC(=O)Nc2ccc3c(c2)C(=O)N([C@H](C)CO)C[C@H](C)[C@H](CN(C)Cc2ccc(Cl)c(Cl)c2)OCCCC[C@H](C)O3)cc1,active
7,Cc1noc(C)c1NC(=O)N(C)C[C@H]1Oc2ccc(NS(C)(=O)=O)cc2CC(=O)N([C@H](C)CO)C[C@@H]1C,inactive
8,CC(C)N1C[C@H](C)[C@@H](CN(C)Cc2ccc(Oc3ccccc3)cc2)Oc2c(NC(=O)C3CCNCC3)cccc2C1=O,active
9,C[C@H](CO)N1C[C@H](C)[C@H](CN(C)S(C)(=O)=O)Oc2ccc(NC(=O)CCN3CCOCC3)cc2C1=O,inactive
10,CCC(C)(C)c1ccc(CC(C)CN2CC(C)OC(C)C2)cc1.Cl (stereo not given),inactive
11,C[C@@H]1CN([C@H](C)CO)C(=O)c2cc(NC(=O)Nc3ccc(F)cc3)ccc2O[C@@H]1CN(C)Cc1ccc(Cl)c(Cl)c1,inactive
12,CN(C)C(=O)C[C@H]1C=C[C@@H](NC(=O)C2CC2)[C@@H](CO)O1,inactive
13,Cc1noc(C)c1NC(=O)Nc1ccc2c(c1)C(=O)N([C@@H](C)CO)C[C@@H](C)[C@@H](CN(C)C(=O)C1CCCCC1)OCCCC[C@@H](C)O2,inactive
14,C[C@H]1CCCCO[C@H](CN(C)Cc2ccccc2)[C@@H](C)CN([C@@H](C)CO)C(=O)c2cc(NC(=O)Nc3ccc(C(F)(F)F)cc3)ccc2O1,active
15,COC(=O)CN1C(=O)COc2ccc(C)cc21,inactive
16,COc1ccccc1CN(C)C[C@H]1OCc2ccccc2-c2c(n(C)c3ccccc23)C(=O)N([C@@H](C)CO)C[C@H]1C,inactive
17,CC(C)(C)[S@](=O)N1Cc2cc(C(=O)NCc3ccncc3)nc(-c3cccc(-c4cccc(C#N)c4)c3)c2[C@@H]1CCO,inactive
18,C[C@@H]1CN([C@@H](C)CO)C(=O)c2cccc(NC(=O)Nc3ccc(C(F)(F)F)cc3)c2O[C@H]1CN(C)Cc1ccc2c(c1)OCO2,active
19,N[C@@H]1CCCN(c2c(Br)cnc3[nH]cc(NC(=O)C4CC4)c23)C1,active
20,Cc1noc(C)c1NC(=O)N(C)C[C@@H]1Oc2c(NS(C)(=O)=O)cccc2C(=O)N([C@H](C)CO)C[C@H]1C,inactive
21,C[C@@H]1CCCCO[C@@H](CN(C)S(=O)(=O)c2ccccc2)[C@H](C)CN([C@@H](C)CO)C(=O)c2cc(NS(=O)(=O)c3cn(C)cn3)ccc2O1,inactive
22,C[C@@H]1CCCCO[C@H](CN(C)Cc2ccccc2)[C@H](C)CN([C@H](C)CO)C(=O)c2cc(NC(=O)Nc3cccc4ccccc34)ccc2O1,active
23,C[C@@H]1CN([C@@H](C)CO)C(=O)c2cc(NC(=O)Nc3ccc(C(F)(F)F)cc3)ccc2O[C@H]1CN(C)S(=O)(=O)c1ccc(F)cc1,inactive
24,COc1ccc2c3c([nH]c2c1)[C@H](CO)N(Cc1ccncc1)C[C@]13CCN(CC1)Cc1ccc(cc1)-c1ccccn1,inactive
25,C[C@@H]1CN([C@H](C)CO)C(=O)CCCn2nncc2CO[C@@H]1CN(C)Cc1ccc(C(=O)Nc2ccccc2N)cc1,inactive
26,C[C@@H]1CN([C@H](C)CO)C(=O)c2cc(NC(=O)Nc3cccc4ccccc34)ccc2O[C@@H](C)CCCCO[C@@H]1CN(C)Cc1ccccc1,inactive
27,CO[C@@H]1CN(C)C(=O)c2cc(NS(=O)(=O)c3ccccc3C)ccc2OC[C@H](C)N(S(C)(=O)=O)C[C@H]1C,inactive
28,C[C@@H]1CN([C@H](C)CO)C(=O)c2cccc(NC(=O)NC3CCCCC3)c2O[C@H]1CN(C)C(=O)Nc1ccc(C(F)(F)F)cc1,inactive

row,SMILES,cytotoxicity call
1,COc1ccc2c3c([nH]c2c1)[C@H](CO)N(C[C@]13CCN(CC1)C(=O)Nc1c(noc1C)C)C(=O)Nc1ccc(cc1)F,inactive
2,CC(=O)N1Cc2cc(C(=O)NCc3cccc(F)c3)nc(-c3cccc(C4=CCCCC4)c3)c2[C@@H]1CCO,inactive
3,COc1ccc(C#Cc2cccc(-c3nc(C(=O)N4CCN(Cc5ccccc5)CC4)cc4c3[C@H](CCO)N(S(=O)C(C)(C)C)C4)c2)cc1OC (stereo not given in full),inactive
4,COc1cccc(C#Cc2ccc3c(c2)O[C@H](CN(C)S(=O)(=O)c2ccccc2F)[C@@H](C)CN([C@@H](C)CO)S3(=O)=O)c1,inactive
5,CC1(C)CC[C@]2(C(=O)O[C@@H]3O[C@H](CO)[C@@H](O)[C@H](O)[C@H]3O)CC[C@]3(C)C(=CC[C@H]4[C@@]5(C)CC[C@@H](O[C@@H]6O[C@H](C(=O)O)[C@@H](O[C@@H]7OC[C@@H](O)[C@H](O)[C@H]7O)[C@H](O[C@@H]7OC[C@](O)(CO)[C@H]7O)[C@H]6O)C(C)(C)[C@@H]5CC[C@]43C)[C@@H]2C1,inactive
6,C[C@H]1CCCCO[C@H](CN(C)Cc2ccc(Cl)c(Cl)c2)[C@@H](C)CN([C@@H](C)CO)C(=O)c2cc(NC(=O)Nc3ccc(F)cc3)ccc2O1,inactive
7,Cc1ccc(S(=O)(=O)Nc2ccc3c(c2)CC(=O)N([C@@H](C)CO)C[C@@H](C)[C@@H](CN(C)Cc2ccc(-c4ccccc4)cc2)O3)cc1,active
8,CO[C@@H]1[C@@H](O[C@@H]2O[C@H](C)[C@@H](O[C@H]3C[C@@](C)(O)[C@@H](OC(=O)CC(C)C)[C@H](C)O3)[C@H](N(C)C)[C@H]2O)[C@@H](CC=O)C[C@@H](C)[C@@H](O)/C=C/C=C/CC(C)OC(=O)C[C@H]1OC(C)=O (stereo not given in full),active
9,Cc1ccc(S(=O)(=O)Nc2ccc3c(c2)C(=O)N([C@@H](C)CO)C[C@H](C)[C@@H](CN(C)Cc2ccncc2)OCCCC[C@H](C)O3)cc1,inactive
10,C[C@@H]1CN([C@H](C)CO)C(=O)c2cc(NC(=O)NC3CCCCC3)ccc2O[C@H]1CN(C)Cc1ccc(Oc2ccccc2)cc1,inactive
11,COc1ccc(NC(=O)Nc2ccc3c(c2)CC(=O)N([C@H](C)CO)C[C@H](C)[C@@H](CN(C)Cc2ccc(C(F)(F)F)cc2)O3)cc1,inactive
12,CC1(C)[C@H](C(N)=O)CC[C@@]1(C)C(=O)O,inactive
13,Cc1ccccc1[C@@H](c1ncccc1C)N(C)C(=O)C1CCN(CCOc2ccc(Cl)cc2Cl)CC1,active
14,C[C@H]1CN([C@@H](C)CO)C(=O)Cc2cc(NC(=O)c3ccncc3)ccc2O[C@H]1CN(C)Cc1ccc(-c2ccccc2)cc1,inactive
15,C[C@H](CO)N1C[C@H](C)[C@@H](CN(C)Cc2ccc(Oc3ccccc3)cc2)Oc2ccc(NC(=O)Nc3cccc4ccccc34)cc2C1=O,inactive
16,C[C@@H]1CN([C@@H](C)CO)C(=O)c2cccc(NC(=O)Nc3ccc(C(F)(F)F)cc3)c2O[C@@H]1CN(C)Cc1ccccc1,inactive
17,COc1ccc(NC(=O)N(C)C[C@@H]2OCCCC[C@H](C)Oc3ccc(NC(=O)CCC(F)(F)F)cc3C(=O)N([C@@H](C)CO)C[C@@H]2C)cc1,inactive
18,C[C@@H]1CCCCO[C@H](CN(C)Cc2ccccc2)[C@H](C)CN([C@@H](C)CO)C(=O)c2cc(NC(=O)Nc3cccc4ccccc34)ccc2O1,active
19,C=CCC[C@H](Cc1ccc(F)cc1)C(=O)OC[C@@H](Cc1c[nH]c2ccccc12)NC(=O)[C@@H](CC=C)CC(=O)N[C@@H](CO)Cc1ccccc1,inactive
20,O=C1N[C@@H](c2ccccc2)COCc2cn(nn2)CC[C@H](Cc2ccc(C(F)(F)F)cc2)C(=O)N[C@@H](c2ccccc2)COCc2cn(nn2)CC[C@@H]1Cc1ccc(C(F)(F)F)cc1,inactive
21,CCOc1ccc2nc(C34CC5CC(CC(C5)C3)C4)ccc2c1,inactive
22,C[C@@H]1CCCCO[C@@H](CN(C)S(=O)(=O)c2ccc(F)cc2)[C@@H](C)CN([C@@H](C)CO)C(=O)c2cc(NC(=O)NC3CCCCC3)ccc2O1,inactive
23,C[C@@H]1CN([C@H](C)CO)C(=O)c2cc(C#Cc3ccccc3F)cnc2O[C@@H]1CN(C)C(=O)c1ccc2c(c1)OCO2,inactive
24,C[C@H](CO)N1C[C@H](C)[C@H](CN(C)S(=O)(=O)c2ccccc2)Oc2ccc(NC(=O)CCC(F)(F)F)cc2CC1=O,inactive
25,C[C@@H]1CCCCO[C@@H](CN(C)C(=O)Nc2cccc3ccccc23)[C@@H](C)CN([C@@H](C)CO)C(=O)c2cc(NS(=O)(=O)c3ccc(Cl)cc3)ccc2O1,inactive
26,CC(C)(C)NCCCCOc1ccc(Cl)cc1C(C)(C)C,inactive
27,Cc1ccc(S[C@]2(C(=O)NC(C)C)CC(=O)N(Cc3ccccc3C(F)(F)F)[C@@H]2c2ccc(CO)cc2)cc1,inactive
